Measured values reported in PubChem BioAssay AID686979 (National Center for Advancing Translational Sciences (NCATS), 2013).
Screen size: about 420,000 compounds; about 50,000 (12%) were called active. Entries that show only a call come without a potency. About 26% were inconclusive and are not listed. This is one part of a sample in which actives are shown more often than they occur. The call rests on the fitted dose curve; in most records, active means well fitted inhibition curve with a large enough effect; inconclusive means small, poorly fitted or top-dose-only effect; inactive means flat fitted curve, though single readings scatter.

experiment: qHTS for Inhibitors of human tyrosyl-DNA phosphodiesterase 1 (TDP1): qHTS in cells in presence of CPT; details: chicken DT40 Tdp1-/-;hTDP1 cells + 20 nM CPT, ATP luminescence, 48 h; series mostly up to 46.2 µM; further: nearly all actives have a fitted effect of over 55% in size
How it was run: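 Cell growth measured by CellTiter-Glo luminescence after a minimum 48 h, 37 C compound exposure with 20 nM CPT in Tdp1-knockout DT40 cells stably expressing hTDP1, seeded 400/well; qHTS titration format.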
Potency means the concentration at half of the fitted maximal effect.

SMILES	Potency
C#CCOc1ccc(/C=C2/C(=O)NN(c3ccccc3)C2=O)cc1OC	inactive
Cn1c(=NC(=O)c2ccc3c(c2)OCCO3)sc2cc(S(C)(=O)=O)ccc21	inactive
CC1CN(C(=O)c2ccccc2NS(=O)(=O)c2cccc([N+](=O)[O-])c2)CC(C)O1 (stereo not given)	inactive
CCc1noc(C)c1C(=O)NNC(=O)c1ccc(F)cc1	inactive
O=C(Nc1cc(-c2nc3ncccc3o2)ccc1Cl)c1ccco1	inactive
O=c1o[nH]c(-c2ccccc2)c1N=Nc1c(F)cccc1Cl	inactive
NS(=O)(=O)c1cccc(NC(=O)COC(=O)/C=C/c2ccco2)c1	inactive
COc1ccccc1OCCOc1ccc(/C=N/n2cnnc2)cc1	inactive
CCc1nonc1NC(=O)c1oc2ccc(Cl)cc2c1C	inactive
Cc1cccc(OCC(=O)NCCCNC(=O)c2ccccn2)c1	inactive
CCc1ccc(S(=O)(=O)NCC(O)COc2ccc(OC)cc2)cc1 (stereo not given)	inactive
CN(C)c1nnnn1-c1ccc(Cl)cc1	inactive
CCc1nn(CCCC(=O)NC(C)c2ccccc2)c(=O)c2cc3occc3n12 (stereo not given)	inactive
O=C1Nc2c(Br)cc(Br)cc2C1(O)N1CCOCC1 (stereo not given)	5.17 µM (active)
CCOc1ccc(NS(=O)(=O)c2ccc(C(=O)NCC(c3ccccc3OC)N3CCCC3)cc2)cc1 (stereo not given)	29.1 µM (active)
CN1CCc2c(sc3c2c(NCc2ccco2)nc2nnnn23)C1	29.1 µM (active)
COC(=O)Nc1ccc(S(=O)(=O)Nc2cc(OC)nc(OC)n2)cc1	inactive
CCOCCCNC(=O)c1cn(CC(C)C)c(=O)c2c1c1ccccc1n2C	inactive

SMILES	Potency
O=C1CCc2cc(S(=O)(=O)Nc3ccc(C(F)(F)F)cc3)cc3c2N1CC3	inactive
Cc1ccc(C2=NN(C)c3nc4ccccc4n3C2)cc1	18.4 µM (active)
COc1ccc2[nH]cc(CCN3C(=O)c4ccc(C(=O)O)cc4C3=O)c2c1	inactive
CC(=O)NCCC(=O)Nc1nc(-c2ccc3c(c2)OCCO3)cs1	inactive
Cc1cccc(NC(=O)CCn2c(=O)oc3ccccc32)c1	inactive
CCCN(c1ccc(C)cc1)c1nc(=O)c2cccnc2s1	inactive
COc1cc(/C=C2/C(=O)NN(c3ccc(F)cc3)C2=O)cc([N+](=O)[O-])c1O	inactive
O=C(Nc1cccc(C(=O)N2CCCC2)c1)c1ccccc1	inactive
COc1ccc(NC(=O)c2cnc(Nc3ccc(C)c(Cl)c3)c3ccccc23)cc1OC	inactive
O=C(O)CSCc1nc2ccccc2s1	inactive
CN1CCCN(C(=O)C2CCCCC2)CC1	inactive
O=C(NCc1ccccc1)c1cc(-c2cccc(Cl)c2)on1	inactive
O=S(=O)(NCC(c1ccco1)N1CCOCC1)c1cc(F)ccc1F (stereo not given)	inactive
Cc1c(O)cc(O)c2c(=O)c(-c3ccc(O)cc3)coc12	inactive
CN(C)c1cccc(C(=O)N2CCC(n3nccc3NC(=O)C3CCOC3)CC2)c1 (stereo not given)	inactive
Cc1ccc(-n2c(C)cc(C(=O)CN3C(=O)C(=O)N(C4CCCC4)C3=O)c2C)cc1	20.6 µM (active)
CCNc1nc(-c2cc3ccccc3o2)cs1	inactive
